According to PubChem BioAssay (EPA / NIEHS):
The source made the active and inactive calls. The calls were made as follows: active = hit-call score of the fitted dose curve at least 0.9, where 1 is the maximum; inactive = score below 0.9.

Tests used:
Settings in all cases: actives raise or lower the signal
[1] = CEETOX_H295R_ANDR_noMTC: CeeTox H295R High-throughput Steroidogenesis Assay for Androstenedione (ANDR), maximum tolerated concentration (MTC) filtered results only (AID 2283915)
Protocol: CEETOX_H295R is a cell-based, multiplexed-readout assay that uses H295R, a human adrenal gland cell line, with measurements taken at 48 hours after chemical dosing in a 96-well plate.CEETOX_H295R_ANDR_noMTC is one of 12 assay component(s) measured or calculated from the CEETOX_H295R assay (11 hormones and 1 viability assay). It is designed to make measurements of hormone induction, a form of inducible reporter, as detected with absorbance signals by HPLC-MS-MS technology. The concentrations for these components have not been pre-filtered for the maximum tolerated concentration (MTC) based on the MTT assay (_noMTC).Data from the assay component CEETOX_H295R_ANDR_noMTC was analyzed into 1 assay endpoint. This assay endpoint, CEETOX_H295R_ANDR_noMTC, was analyzed with bidirectional fitting relative to DMSO as the negative control and baseline of activity. […]
Cell culture and media preparation procedures were conducted in accordance with OECD Test No. 456 guidelines, with minor modifications. […] For steroid quantification, media samples were shipped to OpAns, LLC (Durham, NC) on dry ice, and samples were thawed to room temperature prior to liquid-liquid extraction. […] Steroid hormones were separated by HPLC, eluted using a reverse phase C18 gradient with electrospray positive ionization, followed by quantification by tandem mass spectrometry (MS/MS). […]

[2] = CEETOX_H295R_ESTRADIOL_noMTC: CeeTox H295R High-throughput Steroidogenesis Assay for Estradiol, maximum tolerated concentration (MTC) filtered results only (AID 2283919)
Summary of the method: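 H295R human adrenal cells pre-stimulated 48 h with 10 uM forskolin, then exposed 48 h to chemical (0.1% DMSO final). Estradiol in medium measured by HPLC-MS/MS after MTBE extraction and dansyl derivatization; bidirectional fit versus DMSO, concentrations not MTT-filtered.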

[3] = CEETOX_H295R_ESTRONE_noMTC: CeeTox H295R High-throughput Steroidogenesis Assay for Estrone, maximum tolerated concentration (MTC) filtered results only (AID 2283921)
Summary of the method: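 H295R cells prestimulated 48 h with 10 uM forskolin, then exposed 48 h to chemical in 0.1% DMSO; medium estrone measured by HPLC-MS/MS after MTBE extraction and dansyl derivatization, fitted bidirectionally versus DMSO without MTT-based MTC filtering.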

[4] = CEETOX_H295R_TESTO_noMTC: CeeTox H295R High-throughput Steroidogenesis Assay for Testosterone (TESTO), maximum tolerated concentration (MTC) filtered results only (AID 2283924)
Summary of the method: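 H295R cells prestimulated 48 h with 10 uM forskolin, then exposed 48 h to chemicals in 0.1% DMSO final. Testosterone in medium quantified by MTBE extraction and HPLC-MS/MS; bidirectional fit versus DMSO, concentrations […] filtered by MTT-based maximum tolerated concentration.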

Measured: outcome

CCCCCCCCOC(=O)c1ccccc1C(=O)OCCCCCCCC
inactive: [1] | [2] | [3] | [4]
